Among all 5,500 compounds or so, about 2,000 (36%) were called active. Not shown: some 18% with an inconclusive outcome. Cut-off read from the data, not from the text of the source: active = normalized growth mostly below about 0.91 (no sharp cut-off); inconclusive = no clear call, values can overlap the other calls; inactive = mostly above about 0.92. The list shows a part of the results.
Experiment: chemical genetic growth profiling, strain panel (AID 1159580);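 note: tested at 20 µM; growth read once vehicle control cultures reached saturation at 30 °C; 1 = growth at the plate median or of vehicle wells; lower values mean less growth of the strain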
Settings: S. cerevisiae deletion strains, growth OD

Measured: normalized growth

CC1(C)S[C@@H]2[C@H](NC(=O)[C@H](C(=O)O)c3cccs3)C(=O)N2[C@H]1C(=O)O
inactive: locus YAL021C, strain ccr4, active compounds read low 0.996 | locus YAL026C, strain drs2, active compounds read low 1.02 | locus YAL030W, strain snc1, active compounds read low 1.01 | locus YBL061C, strain skt5, active compounds read low 1.01 | locus YBR009C, strain hhf1, active compounds read low 1.03 | locus YBR023C, strain chs3, active compounds read low 1.01 | locus YBR171W, strain sec66, active compounds read low 1.03 | locus YBR231C, strain swc5, active compounds read low 1.02 | locus YBR279W, strain paf1, active compounds read low 1.01 | locus YCL011C, strain gbp2, active compounds read low 1.01 | locus YCL016C, strain dcc1, active compounds read low 0.998 | locus YCL061C, strain MRC1, active compounds read low 1.01 | locus YCL069W, strain vba3, active compounds read low 0.999 | locus YCR088W, strain abp1, active compounds read low 0.996 | locus YDL005C, strain med2, active compounds read low 1.01 | locus YDL040C, strain nat1, active compounds read low 0.999 | locus YDR001C, strain nth1, active compounds read low 1 | locus YDR069C, strain doa4, active compounds read low 1.04 | locus YDR137W, strain rgp1, active compounds read low 1.02 | locus YDR159W, strain sac3, active compounds read low 1.01 | locus YDR195W, strain ref2 1.02 | locus YDR297W, strain sur2, active compounds read low 1.01 | locus YDR334W, strain swr1, active compounds read low 1 | locus YDR335W, strain msn5, active compounds read low 1.01 | locus YDR392W, strain spt3, active compounds read low 1.01 | locus YEL003W, strain gim4, active compounds read low 1.01 | locus YEL037C, strain rad23, active compounds read low 0.973 | locus YEL061C, strain CIN8 (second series), active compounds read low 0.991 | locus YER015W, strain faa2, active compounds read low 1.01 | locus YER016W, strain bim1, active compounds read low 1 | locus YER111C, strain swi4, active compounds read low 1.01 | locus YER155C, strain BEM2 (second series), active compounds read low 1.04 | locus YFR010W, strain ubp6, active compounds read low 1 | locus YGL167C, strain pmr1, active compounds read low 1.01 | locus YGL173C, strain kem1, active compounds read low 1.01 | locus YGL227W, strain vid30, active compounds read low 1 | locus YGL240W, strain doc1, active compounds read low 1.04 | locus YGL253W, strain hxk2, active compounds read low 0.998 | locus YHR013C, strain ard1, active compounds read low 1.03 | locus YHR027C, strain rpn1, active compounds read low 1 | locus YHR030C, strain SLT2, active compounds read low 1.01 | locus YHR079C, strain IRE1, active compounds read low 1.02 | locus YHR142W, strain chs7, active compounds read low 0.957 | locus YJL092W, strain hpr5, active compounds read low 1 | locus YJL095W, strain BCK1 (second series), active compounds read low 1 | locus YJL095W, strain BCK1, active compounds read low 0.974 | locus YJL115W, strain asf1, active compounds read low 1 | locus YJL129C, strain trk1, active compounds read low 1.01 | locus YJL154C, strain vps35, active compounds read low 0.999 | locus YJL164C, strain tpk1, active compounds read low 0.999 | locus YJL166W, strain qcr8, active compounds read low 1.01 | locus YJL187C, strain SWE1, active compounds read low 1.02 | locus YJR066W, strain TOR1, active compounds read low 0.952 | locus YKL160W, strain elf1, active compounds read low 1.01 | locus YKR026C, strain gcn3, active compounds read low 0.991 | locus YKR091W, strain srl3, active compounds read low 1.01 | locus YLL001W, strain dnm1, active compounds read low 0.999 | locus YLL026W, active compounds read low 1.01 | locus YLL041C, strain sdh2, active compounds read low 1.01 | locus YLR027C, strain aat2, active compounds read low 1.01 | locus YLR113W, strain HOG1, active compounds read low 0.971 | locus YLR221C, strain rsa3, active compounds read low 0.989 | locus YLR258W, strain gsy2, active compounds read low 1.02 | locus YLR262C, strain YPT6 (second series), active compounds read low 0.996 | locus YLR320W, strain mms22, active compounds read low 1.01 | locus YLR342W, strain FKS1, active compounds read low 1.01 | locus YLR357W, strain rsc2, active compounds read low 1.07 | locus YLR370C, strain arc18, active compounds read low 1.01 | locus YLR384C, strain iki3, active compounds read low 0.994 | locus YML120C, strain ndi1, active compounds read low 1.01 | locus YMR058W, strain fet3, active compounds read low 1.02 | locus YMR125W, strain sto1, active compounds read low 1.03 | locus YMR129W, active compounds read low 1 | locus YMR205C, strain PFK2, active compounds read low 1.03 | locus YMR231W, strain pep5, active compounds read low 1.01 | locus YNL071W, strain lat1, active compounds read low 1.01 | locus YNL183C, strain NPR1, active compounds read low 0.96 | locus YNL209W, strain ssb2, active compounds read low 1.01 | locus YNL248C, strain rpa49, active compounds read low 0.991 | locus YNL322C, strain KRE1 (second series), active compounds read low 1.01 | locus YNR049C, strain mso1, active compounds read low 0.994 | locus YOR001W, strain rrp6, active compounds read low 1 | locus YOR070C, strain gyp1, active compounds read low 0.999 | locus YOR080W, strain dia2, active compounds read low 1.02 | locus YOR083W, strain WHI5, active compounds read low 1 | locus YOR106W, strain vam3, active compounds read low 1 | locus YOR231W, strain MKK1, active compounds read low 1.02 | locus YOR265W, strain rbl2, active compounds read low 0.998 | locus YOR270C, strain vph1, active compounds read low 1 | locus YOR290C, strain snf2, active compounds read low 1.01 | locus YPL051W, strain arl3, active compounds read low 1 | locus YPL078C, strain atp4, active compounds read low 0.989 | locus YPL106C, strain sse1, active compounds read low 1.03 | locus YPL240C, strain hsp82, active compounds read low 0.986 | locus YPL256C, strain CLN2, active compounds read low 1.03

— PubChem BioAssay AID1159580 (chemical genetic matrix, 2015)
